Values joined by “and” are separate entries in the source; they are usually repeats but may differ in a detail not shown here. Equal entries are not always repeated. About 2,000 (36%) of roughly 5,500 compounds were called active. Roughly 18% stayed inconclusive and do not appear here. No stated cut-off is given here; in the data, active means normalized growth mostly below about 0.91 (no sharp cut-off); inconclusive means no clear call, values can overlap the other calls; inactive means mostly above about 0.92. This is one part of the list.
Assay: chemical genetic growth profiling, strain panel (AID 1159580);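 further: tested at 20 µM; growth read once vehicle control cultures reached saturation at 30 °C; 1 = growth at the plate median or of vehicle wells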
Conditions: S. cerevisiae deletion strains, growth OD

Measured: normalized growth

COc1ccc2c(c1)OCC(Cc1ccc(OC)c(OC(C)=O)c1)C2=O (configuration not stated)
inactive: locus YAL013W, strain DEP1, stronger effect = lower value 0.979 | locus YAL021C, strain ccr4, stronger effect = lower value 0.974 | locus YAL026C, strain drs2, stronger effect = lower value 0.967 | locus YAL030W, strain snc1, stronger effect = lower value 0.973 | locus YBL061C, strain skt5, stronger effect = lower value 0.967 | locus YBR009C, strain hhf1, stronger effect = lower value 0.983 | locus YBR021W, strain FUR4, stronger effect = lower value 0.883 | locus YBR023C, strain chs3, stronger effect = lower value 0.965 | locus YBR171W, strain sec66, stronger effect = lower value 0.962 | locus YBR229C, strain ROT2, stronger effect = lower value 0.996 | locus YBR231C, strain swc5, stronger effect = lower value 0.969 | locus YBR279W, strain paf1, stronger effect = lower value 0.973 | locus YCL011C, strain gbp2, stronger effect = lower value 0.985 | locus YCL016C, strain dcc1, stronger effect = lower value 0.985 | locus YCL029C, strain bik1, stronger effect = lower value 1.01 | locus YCL061C, strain MRC1, stronger effect = lower value 0.976 | locus YCL069W, strain vba3, stronger effect = lower value 0.982 | locus YCR088W, strain abp1, stronger effect = lower value 0.984 | locus YDL005C, strain med2, stronger effect = lower value 0.963 | locus YDL035C, strain GPR1, stronger effect = lower value 0.99 | locus YDL040C, strain nat1, stronger effect = lower value 0.96 | locus YDL074C, strain BRE1, stronger effect = lower value 1.01 | locus YDL101C, strain DUN1, stronger effect = lower value 0.988 | locus YDL134C, strain PPH21, stronger effect = lower value 0.952 | locus YDL185W, strain tfp1, stronger effect = lower value 1.02 | locus YDL192W, strain arf1, stronger effect = lower value 1 | locus YDR001C, strain nth1, stronger effect = lower value 0.982 | locus YDR069C, strain doa4, stronger effect = lower value 0.958 | locus YDR101C, strain arx1, stronger effect = lower value 0.996 | locus YDR137W, strain rgp1, stronger effect = lower value 0.959 | locus YDR150W, strain NUM1, stronger effect = lower value 0.982 | locus YDR159W, strain sac3, stronger effect = lower value 0.975 | locus YDR162C, strain NBP2, stronger effect = lower value 0.957 | locus YDR195W, strain ref2 1.04 | locus YDR297W, strain sur2, stronger effect = lower value 0.978 | locus YDR318W, strain mcm21, stronger effect = lower value 0.992 | locus YDR334W, strain swr1, stronger effect = lower value 0.973 | locus YDR335W, strain msn5, stronger effect = lower value 0.984 | locus YDR388W, stronger effect = lower value 0.998 | locus YDR392W, strain spt3, stronger effect = lower value 0.781 | locus YDR502C, strain sam2, stronger effect = lower value 0.992 | locus YEL003W, strain gim4, stronger effect = lower value 0.992 | locus YEL037C, strain rad23, stronger effect = lower value 0.978 | locus YEL061C, strain CIN8 (second series), stronger effect = lower value 0.984 | locus YEL061C, strain CIN8, stronger effect = lower value 0.993 | locus YER015W, strain faa2, stronger effect = lower value 0.98 | locus YER016W, strain bim1, stronger effect = lower value 0.977 | locus YER110C, stronger effect = lower value 1.02 | locus YER111C, strain swi4, stronger effect = lower value 0.972 | locus YER155C, strain BEM2 (second series), stronger effect = lower value 0.952 | locus YER155C, strain BEM2, stronger effect = lower value 0.981 | locus YER167W, strain BCK2, stronger effect = lower value 0.993 | locus YFR010W, strain ubp6, stronger effect = lower value 0.969 | locus YGL078C, strain dbp3, stronger effect = lower value 1 | locus YGL086W, strain mad1, stronger effect = lower value 1.01 | locus YGL167C, strain pmr1, stronger effect = lower value 0.957 | locus YGL173C, strain kem1, stronger effect = lower value 0.954 | locus YGL227W, strain vid30, stronger effect = lower value 0.979 | locus YGL240W, strain doc1, stronger effect = lower value 0.99 | locus YGL248W, strain PDE1, stronger effect = lower value 0.99 | locus YGL253W, strain hxk2, stronger effect = lower value 0.93 | locus YGR078C, strain PAC10, stronger effect = lower value 0.977 | locus YGR135W, strain pre9, stronger effect = lower value 1 | locus YGR252W, strain gcn5, stronger effect = lower value 1.01 | locus YHR013C, strain ard1, stronger effect = lower value 0.95 | locus YHR027C, strain rpn1, stronger effect = lower value 0.995 | locus YHR030C, strain SLT2, stronger effect = lower value 1 and 1.05 | locus YHR079C, strain IRE1 (second series), stronger effect = lower value 0.987 | locus YHR079C, strain IRE1, stronger effect = lower value 1.01 | locus YHR094C, strain hxt1, stronger effect = lower value 0.992 | locus YHR129C, strain ARP1, stronger effect = lower value 0.998 | locus YHR142W, strain chs7, stronger effect = lower value 0.965 | locus YHR200W, strain rpn10, stronger effect = lower value 1.01 | locus YIL066C, strain RNR3, stronger effect = lower value 0.982 | locus YIL073C, strain SPO22, stronger effect = lower value 0.996 | locus YIL125W, strain kgd1, stronger effect = lower value 1 | locus YIR030C, strain dcg1, stronger effect = lower value 0.987 | locus YJL092W, strain hpr5, stronger effect = lower value 0.98 | locus YJL095W, strain BCK1 (second series), stronger effect = lower value 0.973 | locus YJL095W, strain BCK1, stronger effect = lower value 0.991 and 1.05 | locus YJL115W, strain asf1, stronger effect = lower value 0.983 | locus YJL129C, strain trk1, stronger effect = lower value 0.945 | locus YJL134W, strain LCB3, stronger effect = lower value 1 | locus YJL154C, strain vps35, stronger effect = lower value 0.98 | locus YJL164C, strain tpk1, stronger effect = lower value 0.97 | locus YJL166W, strain qcr8, stronger effect = lower value 0.961 | locus YJL168C, strain set2, stronger effect = lower value 0.99 | locus YJL187C, strain SWE1 (second series), stronger effect = lower value 0.991 | locus YJL187C, strain SWE1, stronger effect = lower value 0.978 | locus YJR043C, strain POL32, stronger effect = lower value 1.01 | locus YJR066W, strain TOR1, stronger effect = lower value 1 | locus YJR075W, strain HOC1, stronger effect = lower value 0.983 | locus YKL009W, strain mrt4, stronger effect = lower value 0.993 | locus YKL068W, stronger effect = lower value 0.984 | locus YKL085W, strain MDH1 (second series), stronger effect = lower value 0.982 | locus YKL085W, strain MDH1, stronger effect = lower value 0.982 | locus YKL160W, strain elf1, stronger effect = lower value 0.98 | locus YKL190W, strain CNB1, stronger effect = lower value 0.974 | locus YKR001C, strain vps1, stronger effect = lower value 1.01 | locus YKR026C, strain gcn3, stronger effect = lower value 0.971 | locus YKR091W, strain srl3, stronger effect = lower value 0.974 | locus YLL001W, strain dnm1, stronger effect = lower value 0.979 | locus YLL026W, stronger effect = lower value 0.976 | locus YLL041C, strain sdh2, stronger effect = lower value 0.987 | locus YLR027C, strain aat2, stronger effect = lower value 0.97 | locus YLR039C, strain RIC1, stronger effect = lower value 1.04 | locus YLR058C, strain SHM2, stronger effect = lower value 0.995 | locus YLR102C, strain apc9, stronger effect = lower value 1 | locus YLR113W, strain HOG1, stronger effect = lower value 0.95 | locus YLR221C, strain rsa3, stronger effect = lower value 0.943 | locus YLR258W, strain gsy2, stronger effect = lower value 0.963 | locus YLR262C, strain YPT6 (second series), stronger effect = lower value 0.965 | locus YLR262C, strain YPT6, stronger effect = lower value 1 | locus YLR268W, strain sec22, stronger effect = lower value 0.992 | locus YLR320W, strain mms22, stronger effect = lower value 0.933 | locus YLR330W, strain CHS5, stronger effect = lower value 0.997 | locus YLR342W, strain FKS1 (second series), stronger effect = lower value 0.993 | locus YLR342W, strain FKS1, stronger effect = lower value 0.948 | locus YLR357W, strain rsc2, stronger effect = lower value 0.974 | locus YLR370C, strain arc18, stronger effect = lower value 0.981 | locus YLR371W, strain rom2, stronger effect = lower value 1.01 | locus YLR384C, strain iki3, stronger effect = lower value 0.975 | locus YLR418C, strain cdc73, stronger effect = lower value 0.995 | locus YML016C, strain PPZ1, stronger effect = lower value 1 | locus YML032C, strain rad52, stronger effect = lower value 1 | locus YML120C, strain ndi1, stronger effect = lower value 0.982 | locus YML124C, strain tub3, stronger effect = lower value 0.995 | locus YMR058W, strain fet3, stronger effect = lower value 0.965 | locus YMR078C, strain ctf18, stronger effect = lower value 1 | locus YMR125W, strain sto1, stronger effect = lower value 0.985 | locus YMR129W, stronger effect = lower value 0.975 | locus YMR205C, strain PFK2, stronger effect = lower value 0.946 | locus YMR223W, strain ubp8, stronger effect = lower value 1 | locus YMR231W, strain pep5, stronger effect = lower value 0.946 | locus YMR263W, strain SAP30, stronger effect = lower value 0.996 | locus YMR307W, strain GAS1, stronger effect = lower value 0.92 | locus YNL067W, strain RPL9B, stronger effect = lower value 0.981 | locus YNL071W, strain lat1, stronger effect = lower value 0.949 | locus YNL153C, strain GIM3, stronger effect = lower value 0.988 | locus YNL183C, strain NPR1, stronger effect = lower value 0.99 | locus YNL209W, strain ssb2, stronger effect = lower value 0.996 | locus YNL233W, strain BNI4, stronger effect = lower value 0.991 | locus YNL248C, strain rpa49, stronger effect = lower value 0.963 | locus YNL250W, strain rad50, stronger effect = lower value 1.01 | locus YNL271C, strain bni1, stronger effect = lower value 0.989 | locus YNL298W, strain CLA4, stronger effect = lower value 1 | locus YNL307C, strain MCK1, stronger effect = lower value 1 | locus YNL322C, strain KRE1 (second series), stronger effect = lower value 0.979 | locus YNR049C, strain mso1, stronger effect = lower value 0.97 | locus YNR052C, strain pop2, stronger effect = lower value 0.996 | locus YOL012C, strain htz1 1.12 | locus YOL147C, strain pex11, stronger effect = lower value 0.988 | locus YOR001W, strain rrp6, stronger effect = lower value 0.956 | locus YOR061W, strain CKA2, stronger effect = lower value 0.995 | locus YOR069W, strain VPS5, stronger effect = lower value 1 | locus YOR070C, strain gyp1, stronger effect = lower value 1 | locus YOR080W, strain dia2, stronger effect = lower value 0.978 | locus YOR083W, strain WHI5, stronger effect = lower value 0.971 | locus YOR106W, strain vam3, stronger effect = lower value 0.963 | locus YOR136W, strain idh2, stronger effect = lower value 1 | locus YOR144C, strain elg1, stronger effect = lower value 0.996 | locus YOR184W, strain ser1, stronger effect = lower value 0.969 | locus YOR231W, strain MKK1, stronger effect = lower value 1.01 | locus YOR265W, strain rbl2, stronger effect = lower value 0.975 | locus YOR270C, strain vph1, stronger effect = lower value 0.88 | locus YOR290C, strain snf2, stronger effect = lower value 0.974 | locus YOR316C, strain cot1, stronger effect = lower value 1.01 | locus YPL051W, strain arl3, stronger effect = lower value 1 | locus YPL078C, strain atp4, stronger effect = lower value 0.972 | locus YPL106C, strain sse1, stronger effect = lower value 0.982 | locus YPL240C, strain hsp82, stronger effect = lower value 0.971 | locus YPL256C, strain CLN2, stronger effect = lower value 1.04 | locus YPR119W, strain clb2, stronger effect = lower value 0.995 | locus YPR141C, strain kar3, stronger effect = lower value 1.01 | locus YPR163C, strain tif3, stronger effect = lower value 1.01 | locus YPR167C, strain met16, stronger effect = lower value 0.994 | strain wtn01, stronger effect = lower value 1.01
